Screening results deposited in PubChem BioAssay by several laboratories.
An excerpt weighted towards active compounds, which were near 2.4% of everything screened.
Platelet DG rel: inhibitors of platelet dense granule secretion, primary screen, cell-based, MLPCN, human platelets; human platelet-rich plasma, SFLLRN dense granule ATP release, luminescence; inhibition, %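 (compounds screened at 7.5 µM in platelet-rich plasma)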; 0.22% of 300,000 active; AID 1663, 2009;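 active = mean replicate score, as percent of positive control, at or above 50; inconclusive = mean below 50 but at least one replicate at or above 50; inactive = mean and every replicate below 50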
SENP8 block-1: human SENP8 protease inhibitors, primary screen, biochemical, fluorescence, Nedd8 protein substrate, uHTS; Sentrin-specific protease 8 (Homo sapiens), Q96LD8; inhibition, % at 20 µM; recombinant SENP8; AID 602440, 2012; 0.64% of 360,000 active; in the data active = inhibition mostly above about 40%, no sharp cut-off; inactive = mostly below about 27%
Target sequence (Q96LD8 whole entry, looked up): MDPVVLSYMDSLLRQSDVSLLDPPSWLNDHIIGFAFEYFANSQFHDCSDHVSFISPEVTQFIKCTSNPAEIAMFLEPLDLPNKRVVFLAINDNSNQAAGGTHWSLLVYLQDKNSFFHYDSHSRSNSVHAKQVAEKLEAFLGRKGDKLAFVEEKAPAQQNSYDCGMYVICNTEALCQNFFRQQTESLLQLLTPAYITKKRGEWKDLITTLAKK
SENP8 block-2: SENP8 protease inhibitors, primary screen, biochemical, luminescence. 1.2% of 330,000 active. Sentrin-specific protease 8 (Homo sapiens), Q96LD8. AID 2540, 2010. purified SENP8, Z-RLRGG-aminoluciferin cleavage. inhibition, % at 10 µM; in the data active = inhibition above about 50%
SENP7 inh: SENP7 protease inhibitors, primary screen, biochemical, luminescence, uHTS; AID 434973, 2010; Sentrin-specific protease 7 (Homo sapiens), Q9BQF6; inhibition, % at 5 µM; recombinant SENP7, Z-RLRGG-aminoluciferin luminescence, 40 min; 1.5% of 330,000 active;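 active = inhibition above about 50% at the single test dose, limit read from the data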
Target sequence (Q9BQF6 706-1050 limits assumed): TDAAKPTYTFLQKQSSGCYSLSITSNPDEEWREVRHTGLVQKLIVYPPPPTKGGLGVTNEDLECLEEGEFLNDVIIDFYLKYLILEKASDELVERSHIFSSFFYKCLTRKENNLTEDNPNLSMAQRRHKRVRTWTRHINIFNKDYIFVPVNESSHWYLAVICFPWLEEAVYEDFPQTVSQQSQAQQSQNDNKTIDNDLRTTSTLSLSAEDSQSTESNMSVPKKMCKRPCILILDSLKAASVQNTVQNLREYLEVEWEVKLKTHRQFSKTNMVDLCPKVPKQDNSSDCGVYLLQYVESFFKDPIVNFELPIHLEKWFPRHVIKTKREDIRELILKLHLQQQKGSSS
SENP6 block: SENP6 protease inhibitors, primary screen, biochemical, luminescence, uHTS | Sentrin-specific protease 6 (Homo sapiens), Q9GZR1 | Recombinant SENP6 catalytic domain, aminoluciferin luminescence | inhibition, % at 10 µM | 1.8% of 330,000 active | AID 2599, 2010;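 active = inhibition above about 50% at the single tested dose, limit read from the data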
SENP8 confirm: SENP8 protease inhibitors, retest, confirmation, biochemical, luminescence, single concentration; shares compounds with SENP7 inh; Recombinant SENP8, Z-RLRGG-aminoluciferin luminescence, 60 min; inhibition, % at 12.5 µM; 40% of 6,200 active; AID 488912, 2010;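 active = mean inhibition across replicates above about 50%, limit read from the data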
SENP6 conf: SENP6 protease inhibitors, confirmation, biochemical, luminescence, single concentration | inhibition, % at 12.5 µM | 58% of 6,200 active | AID 488915, 2010 | recombinant SENP6, Z-RLRGG-aminoluciferin luminescence | shares compounds with SENP7 inh
SENP7 confirm: SENP7 protease inhibitors, retest, confirmation, biochemical, luminescence, single concentration; inhibition, % at 12.5 µM; AID 488917, 2010; recombinant SENP7, Z-RLRGG-aminoluciferin luminescence, 40 min; 69% of 6,200 active; shares compounds with SENP7 inh
Casp3 SENP sel: caspase-3 protease inhibitors, confirmation, selectivity assay for SENP inhibitor project, biochemical, single concentration; shares compounds with SENP7 inh; purified caspase-3, Z-DEVD-aminoluciferin luminescence, 60 min; inhibition, % at 12.5 µM; 60% of 6,200 active; AID 488918, 2010;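 active = mean inhibition above about 50%, limit read from the data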
SENP luc ctr: luminescence interference (SENP counter-screen). shares compounds with SENP7 inh. AID 488919. Pre-incubated SENP8/Z-RLRGG-aminoluciferin, luciferase luminescence interference. inhibition, % at 12.5 µM. 39% of 6,200 active;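 active = mean inhibition above about 50% when retested at one dose, limit read from the data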
A number is an active result; - = inactive; ? = inconclusive; . = not tested or not shown.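 Rule for the calls, unless noted: active = mean inhibition above about 50% in the one-dose retest (limit read from the data); inactive = the rest.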

SMILES | Platelet DG rel | SENP8 block-1 | SENP8 block-2 | SENP7 inh | SENP6 block | SENP8 confirm | SENP6 conf | SENP7 confirm | Casp3 SENP sel | SENP luc ctr
CCCCNc1c(-c2cccc(SC(C)CC)c2)nc2ccc(Cl)cn12 (centres undefined) | . | - | - | - | - | . | . | . | . | .
N#C/C(=C\c1cccnc1)c1ccccc1[N+](=O)[O-] | - | - | - | - | - | . | . | . | . | .
CC(C)(C)c1ccc(/C=C2\SC(=O)N(CCNC(=O)c3cccc(S(=O)(=O)N4CCOCC4)c3)C2=O)cc1 | - | - | 82 | 90 | 91 | - | 59 | 74 | 55 | -
COc1ccc(C(=O)O/N=C/c2ccc(S(=O)(=O)c3ccc(Cl)cc3)nc2)cc1 | - | - | - | - | - | . | . | . | . | .
N#Cc1ccccc1OCCCN1CCC(Cc2ccccc2)CC1 | - | - | - | - | - | . | . | . | . | .
CCOC(=O)c1sc2nc3c(cc2c1N)COC(C(C)C)C3 (centres undefined) | - | - | - | 51 | - | - | - | - | - | -
Cc1occc1C(=O)N/N=C/c1ccc(Br)s1 | - | - | 81 | 88 | 88 | - | 78 | 95 | 89 | 53
Cc1ccn(-c2ccc(NC(=O)c3cccs3)cc2)n1 | - | - | 74 | 80 | 85 | 78 | 76 | 94 | 88 | 82
COc1cc(OC)c(C2Nc3cccc4cccc(c34)N2)c(OC)c1 | - | - | - | - | 58 | - | - | - | - | -
O=C(c1ccc(F)cc1)c1cc2ccc(O)cc2oc1=O | 73 | - | 97 | 99 | 97 | 99 | 100 | 103 | 98 | 98
O=C(Oc1ccc(-c2cnc3ccccc3n2)cc1)c1ccco1 | - | - | 92.2 | 98.4 | 88.5 | 76.2 | 83.3 | 94.4 | 87.1 | -
COc1ccc(/C=C2/SC(=S)N(CCCC(=O)N3CCN(C)CC3)C2=O)cc1 | - | - | 54 | 69 | 65 | 58 | 60 | 86 | 67 | 69
Cn1cccc1-c1nc2ccc([N+](=O)[O-])cc2[nH]1 | - | - | - | 58 | 62 | 51 | 52 | 85 | 62 | 62
S=C(c1ccc(OCc2ccccc2)cc1)N1CCCC1 | - | - | - | 61 | 60 | - | - | 55 | - | -
C[C@H](NC(=O)[C@@H]1Cc2ccccc2CN1C(=O)OC(C)(C)C)C(=O)NCc1ccco1 | - | - | - | - | - | . | . | . | . | .
Cn1cccc1C(=O)NC(=O)COC(=O)C12CC3CC(CC(O)(C3)C1)C2 | - | - | - | 61.9 | 54.1 | 61.6 | 58.5 | 82.5 | 84.5 | -
CCOc1ccc(/C=C2/SC(=S)N(CCC(=O)Nc3ccc(C(=O)O)cc3)C2=O)cc1 | - | - | - | - | - | . | . | . | . | .
COc1ccc(S(=O)(=O)N2CCOCC2)cc1NC(=O)c1c(C)noc1C | . | - | . | . | . | . | . | . | . | .
COc1ccc(CCn2c(N)c(C(=O)NCc3ccco3)c3nc4ccccc4nc32)cc1OC | - | - | - | - | 70 | - | - | - | - | -
CCOC(=O)c1ccc(NC(=S)Nc2ccccc2)cc1 | - | - | - | - | - | . | . | . | . | .
COC(=O)c1ccc2nc(-c3cccc(N)c3)cn2c1 | - | - | - | 65.6 | - | 59.9 | 61.5 | 86.3 | 86.1 | 68.7
CCOc1ccc2nc(NC(=S)NCc3ccccc3)sc2c1 | - | - | - | - | - | . | . | . | . | .
Oc1ccc(-c2csc(Nc3ccccn3)n2)cc1 | - | - | 82 | 62 | 85 | 91 | 87 | 95 | 54 | 88
C[C@H](NC(=O)[C@H]1N2C(=O)c3ccccc3C2SC1(C)C)C(=O)N1CCC[C@H]1C(=O)O (some centres undefined) | - | - | - | - | - | . | . | . | . | .
O=S1(=O)CCN(C2CCCCCC2)CC1 | . | - | . | . | . | . | . | . | . | .
SMILES | Platelet DG rel | SENP8 block-1 | SENP8 block-2 | SENP7 inh | SENP6 block | SENP8 confirm | SENP6 conf | SENP7 confirm | Casp3 SENP sel | SENP luc ctr
O=C(CSc1nnnn1C1CC2C=CC1C2)Nc1ccc(C(=O)O)cc1 (centres undefined) | - | - | - | - | - | . | . | . | . | .
CCN(CC)S(=O)(=O)c1ccc2oc(Nc3ccccc3)nc2c1 | - | - | - | - | 55 | - | - | 71 | - | -
CC(C)CSC1=NSC2=NC(=O)/C(=C\c3cccs3)C(=N)N12 | - | - | - | - | 68 | 51 | 53 | - | - | -
COc1ccc(Br)cc1S(=O)(=O)N1CCCc2ccccc21 | - | - | - | - | - | . | . | . | . | .
CCOC(=O)N1CCN(C2=C(NS(=O)(=O)c3ccc(C)cc3)C(=O)c3ccccc3C2=O)CC1 | - | 82 | - | - | 64 | - | - | - | - | -
COC(CNC(=O)[C@H](Cc1ccccc1)N1Cc2ccccc2C1=O)OC | - | - | - | - | - | . | . | . | . | .
COCn1c(-c2ccc(OC)cc2)nc2ccccc21 | - | - | - | 53 | 59 | 55 | 53 | 86 | 81 | 63
Cc1[nH]c2ccccc2c1/C=N\NC(=O)CNc1ccc2c(c1)OCO2 | - | - | - | - | - | . | . | . | . | .
O=C(Nc1ccc(NC(=O)c2ccco2)c(Cl)c1)c1ccc2c(c1)OCCO2 | - | - | - | - | - | . | . | . | . | .
CCOc1ccc(/C=C\C(C)=N\O)cc1 | - | - | 84 | - | 91 | 90 | 90 | 100 | 93 | 90
Clc1nc2ccccc2cc1-c1nnn(-c2ccccc2)n1 | - | - | - | - | - | . | . | . | . | .
COc1ccc(NC(=O)C2=Cc3ccccc3OC2)cc1 | - | - | 61.3 | 72.5 | 68.1 | 59.4 | 59.7 | 86.9 | 65.5 | -
CCNC(=O)O/N=C(\C)c1sc(-c2ccc(Cl)cc2)nc1C | - | - | 89 | 91 | 92 | 79 | 79 | 95 | 82 | 66
O=[N+]([O-])c1cccc(N=Nc2ccc(O)cc2O)c1 | . | - | . | . | . | . | . | . | . | .
O=C(Nc1nc(-c2ccc([N+](=O)[O-])cc2)cs1)c1c(F)cccc1F | - | - | - | - | - | . | . | . | . | .
CCn1c(C)cc(C(=O)COC(=O)c2cccnc2SC)c1C | . | - | - | - | - | . | . | . | . | .
COc1cccc(NC(=O)CC(=O)c2ccccc2)c1 | - | - | - | - | - | . | . | . | . | .
Cc1cccc(-n2ncc3c(N4CCCC4)ncnc32)c1 | - | - | - | - | - | . | . | . | . | .
Fc1ccc(COc2ccc(C(=S)N3CCCC3)cc2)cc1 | - | - | - | - | 62 | 60 | 54 | 76 | - | -
C[C@@H]1CN([C@@H](C)CO)C(=O)CCCn2cc(nn2)CO[C@H]1CN(C)C(=O)c1ccc2ccn(C)c2c1 | . | - | . | . | . | . | . | . | . | .
COc1ccc(Cn2c(-c3ccco3)nc3oc4cc(OC)ccc4c(=O)c3c2=O)cc1 | - | - | - | - | 50.3 | - | - | - | - | -
